Experimental data from the supplement of paper PMC5407854, “Inhibitor of ppGalNAc-T3-mediated O-glycosylation blocks cancer cell invasiveness and lowers FGF23 levels” (eLife, 2017).
The full ranking holds about 1,700 compounds; the median of “T2 sensor activation Q score (MG/GFP ratio z-score vs DMSO controls)” is about 0.3, and the highest 2% start at about 1.9. The entries come from a sample that favours the highest values as a whole.

These compounds were tested on ppGalNAc-T2 sensor (assay: T2 sensor activation Q score (MG/GFP ratio z-score vs DMSO controls) (SD units); higher = more sensor activation (inhibition of ppGalNAc-T2 glycosylation)). Details: HEK293 sensor cells; 10 µM; 6 h.
Protocol: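 Cells were treated with compound at 10 uM for 6 h, then MG/GFP ratio was read by flow cytometry (10,000 cells per well, duplicate wells). Q = (R - R_neg)/SD_neg relative to DMSO vehicle controls; the signal rises when the glycosyltransferase is inhibited.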

Row | Structure (SMILES) | T2 sensor activation Q score
1 | CCC1=C[C@@H]2CN(C1)Cc1c([nH]c3ccccc13)[C@@](C(=O)OC)(c1cc3c(cc1OC)N(C)[C@H]1[C@@](O)(C(=O)OC)[C@H](OC(C)=O)[C@]4(CC)C=CCN5CC[C@]31[C@@H]54)C2 | 1.1
2 | Cc1cc2cc3c(=O)[nH]c(=O)[nH]c3nc2cc1C | -0.35
3 | OC(c1cc(-c2ccc(C(F)(F)F)cc2)nc(C(F)(F)F)c1)C1CCCCN1 (configuration not stated) | 0.5
4 | CCCCSc1cc(=O)[nH]c(N)n1 | 1.85
5 | C#CC(C)OCC1CNC(=S)O1 (configuration not stated) | -1.4
6 | C(=C\CSc1ccccn1)/CSc1ccccn1 | -0.6
7 | CCOc1ccc(/C=C2\CCc3ccccc3C2=O)cc1 | 0.5
8 | O=c1cccc2cc(O)c(O)c(O)c2c1O | 2.35
9 | CC(C)CCCCCCCCCCCCC(=O)NCC(=O)NC1C(C)OC(Nc2ncnc3nc[nH]c23)C(O)C1O (configuration not stated) | 8.6
10 | NC(N)=N/N=C\c1c(Cl)cccc1Cl | 0.25
11 | CC(=O)Oc1c(C)c(OC(C)=O)c2c(c1C(C)=O)OC1CC(=O)C(C(C)=O)=C(O)C21C (configuration not stated) | -1.8
12 | O=[N+]([O-])c1ccc2c3ccccc3[s+]([O-])c2c1 (configuration not stated) | 0.25
13 | COc1ccc(Cc2nnc(SC)n2-c2ccc(F)cc2)cc1OC | 0.45
14 | c1ccc(-c2nc(-c3ccccn3)nc(-c3ccccn3)n2)nc1 | -0.55
15 | CSc1nc(N)c(C(=O)Nc2ccc([N+](=O)[O-])cc2)s1 | 0.05
16 | CSC(=O)NC(=O)NC(=O)c1ccc([N+](=O)[O-])cc1 | 1.05
17 | CCOC(=O)C(=O)C1C(=O)Nc2ccccc21 (configuration not stated) | 1.15
18 | COc1ccc(-c2cc(-c3ccccc3)c(-c3ccccc3)nn2)cc1 | -0.95
19 | CCCCSc1ncnc2[nH]ncc12 | 0.45
20 | CCCCOc1ccc(Nc2cc(Cl)ccc2C(=O)O)cn1 | 1.2
21 | O=C1c2cccc(Sc3ccccc3)c2C(=O)c2c(Sc3ccccc3)cccc21 | -0.5

Row | Structure (SMILES) | T2 sensor activation Q score
22 | O=C(c1ccccc1)C1N=NCC1c1ccc(Cl)cc1 (configuration not stated) | 0.05
23 | O=C(C=Cc1ccc(O)c(O)c1)c1ccccc1O | -0.4
24 | Cc1cc(=O)n2[nH]c(-c3ccc(C(C)(C)C)cc3)cc2n1 | 0.15
25 | Cc1cccc2cc3cccc(C)c3nc12 | 0.3
26 | CCOC(=O)CCCN(c1[nH]c(C)c(C)c1C#N)S(=O)(=O)c1ccc(C)cc1 | 1.05
27 | Cc1cc(=O)oc2cc(OS(C)(=O)=O)ccc12 | 1.2
28 | Cc1cc2nc(-c3ccccn3)c(-c3ccccn3)nc2cc1C | 2.4
29 | CC(C)NCC1CCc2cc(CO)c([N+](=O)[O-])cc2N1 (configuration not stated) | -0.55
30 | O=C(Oc1ccccc1)N(c1ccccc1)c1ccccc1 | 0.35
31 | C#CCSc1n[nH]c(-c2ccco2)n1 | 1.7
32 | Nc1ccc(N=Nc2ccccc2)c2ccccc12 | -0.25
33 | NS(=O)(=O)c1cc2c(cc1Cl)NC(CC1CCCC1)NS2(=O)=O (configuration not stated) | 0.8
34 | CC(C)(C)c1ccc(OC(=O)c2ccccc2)cc1 | 0.95
35 | CC(=O)C1C=CC(C)(C(=O)O)C2C=C(C)C(=O)C(C)(O)C12 (configuration not stated) | 0.2
36 | CCC1(CC)C(=O)NC(=S)N=C1N | 1.7
37 | C(=C\c1ccccn1)/c1ccccn1 | 2.1
38 | O=C(/C=C/c1ccccc1)CC(c1ccccc1)N1CCOCC1 (configuration not stated) | -0.6
39 | CC(C)C[C@H](NC(=O)[C@H](CCc1ccccc1)NC(=O)CN1CCOCC1)C(=O)N[C@@H](Cc1ccccc1)C(=O)N[C@@H](CC(C)C)C(=O)[C@@]1(C)CO1 | -1.65
40 | CCCCN1C(=O)CC2CCOC21C (configuration not stated) | -0.45
41 | O=C(/C=C/c1cccnc1)/C=C/c1cccnc1 | 1.6
42 | NC(=O)c1ccccc1NC(=O)COc1ccc(Cl)cc1 | -0.45

Row | Structure (SMILES) | T2 sensor activation Q score
43 | Nc1o[nH]c(=O)c1C1CCCCC1 | -0.8
44 | CCOC(=O)N1C/C(=C\c2ccccc2)C(=O)/C(=C/c2ccccc2)C1 | 2.95
45 | Cc1ccc(S(=O)(=O)NNC(=O)C23CCC(CC2)C3)cc1 | 1.95
46 | Cc1c2oc3c(C)ccc(C(=O)N[C@@H]4C(=O)N[C@H](C(C)C)C(=O)N5CCC[C@H]5C(=O)N(C)CC(=O)N(C)[C@@H](C(C)C)C(=O)O[C@@H]4C)c3nc-2c(C(=O)N[C@@H]2C(=O)N[C@H](C(C)C)C(=O)N3CCC[C@H]3C(=O)N(C)CC(=O)N(C)[C@@H](C(C)C)C(=O)O[C@@H]2C)c(N)c1=O | -1.15
47 | Cc1ccc(S(=O)(=O)Oc2cc(N)c3c(n2)CCC3)cc1 | 0.3
48 | CN(C)c1nc(Cl)nc2c1nc(Cl)n2C1CCCCO1 (configuration not stated) | 1.4
49 | Clc1nnc(NC2CCCCC2)c(Cl)c1Cl | 0.15
50 | CC(=O)Nc1ccc(S(=O)(=O)N/N=c2/sc3ccccc3n2C)cc1N | -0.6
51 | Cc1cnc2c(N)cc(C)c(C)c2c1 | 1.15
52 | CCOP(=O)(OCC)/C(C#N)=C/c1c[nH]c2ccccc12 | -0.2
53 | O=CN/C=C\c1cc(O)ccc1O | -0.3
54 | CC1CC(C)(C)C2=NCCN21 (configuration not stated) | 1.3
55 | O=[N+]([O-])c1cc(-c2cccnc2)n[nH]1 | -0.35
56 | Cc1ccc(S(=O)(=O)NC(=O)Nc2nccs2)cc1 | -1.2
57 | Cc1ccc(C#CC(C)(O)C(C)(C)C)cn1 (configuration not stated) | -0.05
58 | CN(C)c1ccc(C(c2ccc(N(C)C)cc2)c2ccc([N+](=O)[O-])cc2)cc1 | 0.55
59 | O=[N+]([O-])c1c(N2CCN(CCO)CC2)nc2ccccn12 | 0.7
60 | Cc1cc(N2CCOCC2)nc(N2CCOCC2)n1 | 0.15
61 | N#Cc1nnn(-c2ccc(Cl)cc2)c1N | 1
62 | O=C1CC(c2ccc(O)cc2)Oc2cc(O)cc(O)c21 (configuration not stated) | 0.75
